Results reported in the supplement of paper PMC8728848.
The entries come from a sample that favours the strongest signals as a whole.

How the values were obtained:
Assay in all cases: glycan array binding signal (z-score within array); higher = stronger binding
Settings in all cases: glycan notation: IUPAC condensed, linker removed; mutation: R74S
[1] = molecular target: Gal(b1-4)GlcNAc(b1-3)Gal(b1-4)GlcNAc(b1-3)Gal(b1-4)GlcNAc(b1-3)Gal(b1-4)GlcNAc(b1-2)Man(a1-3)[Gal(b1-4)GlcNAc(b1-3)Gal(b1-4)GlcNAc(b1-3)Gal(b1-4)GlcNAc(b1-3)Gal(b1-4)GlcNAc(b1-2)Man(a1-6)]Man(b1-4)GlcNAc(b1-4)[Fuc(a1-6)]GlcNAc
Procedure, shortened: (§1)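 The binding signal is a Z-score computed within each array and averaged over linkers. Arrays of the same protein sequence at different concentrations or buffers were also averaged together. Data originate from 3228 arrays in the Consortium for Functional Glycomics database, kept only where the protein sequence was available.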

[2] = molecular target: Gal(b1-4)GlcNAc(b1-3)Gal(b1-4)GlcNAc(b1-3)Gal(b1-4)GlcNAc(b1-3)Gal(b1-4)GlcNAc(b1-2)[Gal(b1-4)GlcNAc(b1-3)Gal(b1-4)GlcNAc(b1-3)Gal(b1-4)GlcNAc(b1-3)Gal(b1-4)GlcNAc(b1-6)]Man(a1-6)[Gal(b1-4)GlcNAc(b1-3)Gal(b1-4)GlcNAc(b1-3)Gal(b1-4)GlcNAc(b1-3)Gal(b1-4)GlcNAc(b1-2)Man(a1-3)]Man(b1-4)GlcNAc(b1-4)[Fuc(a1-6)]GlcNAc
Procedure, shortened: as §1

[3] = molecular target: Gal(b1-4)GlcNAc(b1-3)Gal(b1-4)GlcNAc(b1-3)Gal(b1-4)GlcNAc(b1-3)Gal(b1-4)GlcNAc(b1-3)Gal(b1-4)GlcNAc(b1-2)Man(a1-3)[Gal(b1-4)GlcNAc(b1-3)Gal(b1-4)GlcNAc(b1-3)Gal(b1-4)GlcNAc(b1-3)Gal(b1-4)GlcNAc(b1-3)Gal(b1-4)GlcNAc(b1-2)Man(a1-6)]Man(b1-4)GlcNAc(b1-4)GlcNAc
Procedure, shortened: as §1

[4] = molecular target: Gal(b1-4)GlcNAc(b1-3)Gal(b1-4)GlcNAc(b1-3)Gal(b1-4)GlcNAc(b1-3)Gal(b1-4)GlcNAc(b1-3)Gal(b1-4)GlcNAc(b1-2)Man(a1-3)[Gal(b1-4)GlcNAc(b1-3)Gal(b1-4)GlcNAc(b1-3)Gal(b1-4)GlcNAc(b1-3)Gal(b1-4)GlcNAc(b1-3)Gal(b1-4)GlcNAc(b1-2)Man(a1-6)]Man(b1-4)GlcNAc(b1-4)[Fuc(a1-6)]GlcNAc
Procedure, shortened: as §1

[5] = molecular target: Gal(b1-4)GlcNAc(b1-3)Gal(b1-4)GlcNAc(b1-3)Gal(b1-4)GlcNAc(b1-3)Gal(b1-4)GlcNAc(b1-3)Gal(b1-4)GlcNAc(b1-2)[Gal(b1-4)GlcNAc(b1-3)Gal(b1-4)GlcNAc(b1-3)Gal(b1-4)GlcNAc(b1-3)Gal(b1-4)GlcNAc(b1-3)Gal(b1-4)GlcNAc(b1-6)]Man(a1-6)[Gal(b1-4)GlcNAc(b1-3)Gal(b1-4)GlcNAc(b1-3)Gal(b1-4)GlcNAc(b1-3)Gal(b1-4)GlcNAc(b1-3)Gal(b1-4)GlcNAc(b1-2)Man(a1-3)]Man(b1-4)GlcNAc(b1-4)[Fuc(a1-6)]GlcNAc
Procedure, shortened: as §1

[6] = molecular target: GalNAc(b1-3)Gal(a1-4)Gal(b1-4)GlcNAc(b1-3)Gal(b1-4)Glc
Procedure, shortened: as §1

[7] = molecular target: GalNAc(b1-3)Gal(a1-6)Gal(b1-4)Glc
Procedure, shortened: as §1

[8] = molecular target: GalNAc(b1-4)GlcNAc(b1-3)GalNAc(b1-4)GlcNAc
Procedure, shortened: as §1

[9] = molecular target: GlcNAc(b1-3)Fuc
Procedure, shortened: as §1

[10] = molecular target: GlcNAc(b1-3)Gal(b1-4)GlcNAc(b1-3)Gal(b1-4)GlcNAc(b1-3)Gal(b1-4)GlcNAc(b1-2)Man(a1-3)[GlcNAc(b1-3)Gal(b1-4)GlcNAc(b1-3)Gal(b1-4)GlcNAc(b1-3)Gal(b1-4)GlcNAc(b1-2)Man(a1-6)]Man(b1-4)GlcNAc(b1-4)[Fuc(a1-6)]GlcNAc
Procedure, shortened: as §1

[11] = molecular target: GlcNAc(b1-3)Gal(b1-4)GlcNAc(b1-3)Gal(b1-4)GlcNAc(b1-3)Gal(b1-4)GlcNAc(b1-3)Gal(b1-4)GlcNAc(b1-2)Man(a1-3)[GlcNAc(b1-3)Gal(b1-4)GlcNAc(b1-3)Gal(b1-4)GlcNAc(b1-3)Gal(b1-4)GlcNAc(b1-3)Gal(b1-4)GlcNAc(b1-2)Man(a1-6)]Man(b1-4)GlcNAc(b1-4)[Fuc(a1-6)]GlcNAc
Procedure, shortened: as §1

[12] = molecular target: GlcNAc(b1-3)[GlcNAc(b1-6)]Gal(b1-4)GlcNAc
Procedure, shortened: as §1

[13] = molecular target: GlcNAc(b1-4)GlcNAc
Procedure, shortened: as §1

[14] = molecular target: GlcNAc(b1-4)GlcNAc(b1-4)GlcNAc(b1-4)GlcNAc(b1-4)GlcNAc
Procedure, shortened: as §1

[15] = molecular target: Man(a1-2)Man(a1-6)[Man(a1-3)]Man(a1-6)[Man(a1-2)Man(a1-2)Man(a1-3)]Man
Procedure, shortened: as §1

[16] = molecular target: Neu5Ac(a2-3)Gal(b1-3)GalNAc(b1-4)[Neu5Ac(a2-3)]Gal(b1-4)Glc
Procedure, shortened: as §1

[17] = molecular target: Neu5Ac(a2-3)Gal(b1-3)GlcNAc(b1-3)GalNAc
Procedure, shortened: as §1

[18] = molecular target: Neu5Ac(a2-3)Gal(b1-3)[GlcNAc(b1-6)]GalNAc
Procedure, shortened: as §1

[19] = molecular target: Neu5Ac(a2-3)Gal(b1-4)GlcNAc
Procedure, shortened: as §1

[20] = molecular target: Neu5Ac(a2-3)Gal(b1-4)GlcNAc(b1-2)Man
Procedure, shortened: as §1

[21] = molecular target: Neu5Ac(a2-3)Gal(b1-4)GlcNAc(b1-2)Man(a1-3)[GlcNAc(b1-4)][Neu5Ac(a2-3)Gal(b1-4)GlcNAc(b1-2)Man(a1-6)]Man(b1-4)GlcNAc(b1-4)GlcNAc
Procedure, shortened: as §1

[22] = molecular target: Neu5Ac(a2-6)Gal(b1-4)GlcNAc(b1-2)Man(a1-3)[Man(a1-6)]Man(b1-4)GlcNAc(b1-4)GlcNAc
Procedure, shortened: as §1

[23] = molecular target: Neu5Ac(a2-6)Gal(b1-4)GlcNAc(b1-2)[Neu5Ac(a2-6)Gal(b1-4)GlcNAc(b1-4)]Man(a1-3)[GlcNAc(b1-4)][Neu5Ac(a2-6)Gal(b1-4)GlcNAc(b1-2)[Neu5Ac(a2-6)Gal(b1-4)GlcNAc(b1-6)]Man(a1-6)]Man(b1-4)GlcNAc(b1-4)GlcNAc
Procedure, shortened: as §1

[24] = molecular target: Neu5Gc(a2-3)Gal(b1-4)GlcNAc(b1-3)Gal(b1-4)GlcNAc(b1-2)Man(a1-3)[Neu5Gc(a2-3)Gal(b1-4)GlcNAc(b1-3)Gal(b1-4)GlcNAc(b1-2)Man(a1-6)]Man(b1-4)GlcNAc(b1-4)GlcNAc
Procedure, shortened: as §1

[25] = molecular target: Neu5Gc(a2-3)Gal(b1-4)[Fuc(a1-3)]GlcNAc
Procedure, shortened: as §1

B1: Gal 7 (Homo sapiens) (protein)
chain: MSNVPHKSSLPEGIRPGTVLRIRGLVPPNASRFHVNLLCGEEGGSDAALHFNPRLDTSEVVFNSKEGGSWGREESGPGVPFGRGQPFEVLIIASDDGFKAVVGDAQYHHFRHRLPLARVRLVEVGGDVQLDSVRIF
For B1, the “glycan array binding signal (z-score)” value [1] was 4.17, the “glycan array binding signal (z-score)” value [2] was 4.03 and the “glycan array binding signal (z-score)” value [3] was 7.44. The “glycan array binding signal (z-score)” value [4] was 4.13, the “glycan array binding signal (z-score)” value [5] was 4.35 and the “glycan array binding signal (z-score)” value [6] was -0.451. For the same binder, the “glycan array binding signal (z-score)” value [7] was -0.396, the “glycan array binding signal (z-score)” value [8] was 0.573 and the “glycan array binding signal (z-score)” value [9] was 0.85. For the same binder, the “glycan array binding signal (z-score)” value [10] was 4.14, the “glycan array binding signal (z-score)” value [11] was 2.87 and the “glycan array binding signal (z-score)” value [12] was -0.632. The “glycan array binding signal (z-score)” value [13] was -0.382, the “glycan array binding signal (z-score)” value [14] was -0.329 and the “glycan array binding signal (z-score)” value [15] was -0.26. For the same binder, the “glycan array binding signal (z-score)” value [16] was -0.265, the “glycan array binding signal (z-score)” value [17] was -0.585 and the “glycan array binding signal (z-score)” value [18] was -0.436. For the same binder, the “glycan array binding signal (z-score)” value [19] was -0.58, the “glycan array binding signal (z-score)” value [20] was 0.603 and the “glycan array binding signal (z-score)” value [21] was -0.325. The “glycan array binding signal (z-score)” value [22] was -0.264, the “glycan array binding signal (z-score)” value [23] was -0.265 and the “glycan array binding signal (z-score)” value [24] was 1.39. For the same binder, the “glycan array binding signal (z-score)” value [25] was -0.084.
